Screening results (PubChem)
SRC1 inh – SRC1 coactivator transcriptional activity inhibitors, primary screen, cell-based, luminescence; HEK293 GAL4-SRC1 luciferase reporter; inhibition, % at 3.6 µM; 360,000 compounds, 0.12% hits;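 active = inhibition above the campaign mean plus 3 SD, with each screening campaign given its own cutoff, cut at about 60% in these data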;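 note: 0% = DMSO treated cells and 100% = gossypol at 36 µM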
Gli-Sufu block – Gli-Sufu pathway antagonists, primary screen, luciferase luminescence, Sufu-KO-LIGHT cells, uHTS. AID 588413, 2011. Sufu-KO-LIGHT fibroblasts, Gli luciferase reporter luminescence. inhibition, % at 5 µM. 340,000 compounds, 0.74% hits;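 active = inhibition above about 55%, limit read from the data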;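 note: 0% = DMSO-treated cells and 100% = wells with medium but no cells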
NR5A2 inv ag – LRH-1 (NR5A2) inverse agonists, primary screen, cell-based, luminescence, HEK293T, StAR-luciferase reporter. Nuclear receptor subfamily 5 group A member 2 (Homo sapiens), O00482. LRH-1 transfected, 24 h. inhibition, % at 3.6 µM. 360,000 compounds, 0.13% hits. AID 602396, 2012;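 active = inhibition above the mean inhibition of all tested compounds plus 3 SD, cut at about 73% in these data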;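 note: 0% = DMSO wells and 100% = reporter-only cells lacking LRH-1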
NCOA3 inh – SRC3 coactivator transcriptional activity inhibitors, primary screen, cell-based, luminescence | Nuclear receptor coactivator 3 (Homo sapiens), Q9Y6Q9 | HEK293 GAL4-SRC3 luciferase reporter | inhibition, % at 3.6 µM | 360,000 compounds, 0.17% hits | AID 588352, 2011;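 active = inhibition above a per-campaign cutoff, the mean of all compounds plus 3 SD, cut at about 60% in these data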;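 note: 0% = DMSO-treated cells and 100% = gossypol-treated cells at 36 µM; higher means less SRC3-driven luciferase light from the GAL4 reporter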
COUP-TFII inh – NR2F2 transcriptional activity inhibitors, primary screen, cell-based, luciferase reporter, HEK293T, luminescence; HEK293T NGFI-A luciferase reporter; inhibition, % at 8.6 µM; 370,000 compounds, 0.7% hits;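 active = inhibition above a per-plate cutoff, mean inhibition of test wells between control levels plus 3 SD, cut at about 38% in these data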;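 note: cells cotransfected with COUP-TFII expression vector driving the NGFI-A reporter; 0% = median of COUP-TF2 test wells and 100% = reporter-only cells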
NCOA2 inhibitor – inhibition of GAL4-SRC2 driven luciferase reporter, primary screen, SRC2 inhibitor project, cell-based, luminescence. HEK293 GAL4-SRC2 luciferase reporter. inhibition, % at 9 µM. 370,000 compounds, 0.17% hits. AID 651957, 2012;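 active = inhibition above the mean inhibition of all tested compounds plus 3 SD, set per campaign, cut at about 52% in these data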;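 note: 0% = DMSO treated cells and 100% = cells given Gossypol at 36 µM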
Target sequence (Q15596 whole entry, looked up, the tested form may be a part): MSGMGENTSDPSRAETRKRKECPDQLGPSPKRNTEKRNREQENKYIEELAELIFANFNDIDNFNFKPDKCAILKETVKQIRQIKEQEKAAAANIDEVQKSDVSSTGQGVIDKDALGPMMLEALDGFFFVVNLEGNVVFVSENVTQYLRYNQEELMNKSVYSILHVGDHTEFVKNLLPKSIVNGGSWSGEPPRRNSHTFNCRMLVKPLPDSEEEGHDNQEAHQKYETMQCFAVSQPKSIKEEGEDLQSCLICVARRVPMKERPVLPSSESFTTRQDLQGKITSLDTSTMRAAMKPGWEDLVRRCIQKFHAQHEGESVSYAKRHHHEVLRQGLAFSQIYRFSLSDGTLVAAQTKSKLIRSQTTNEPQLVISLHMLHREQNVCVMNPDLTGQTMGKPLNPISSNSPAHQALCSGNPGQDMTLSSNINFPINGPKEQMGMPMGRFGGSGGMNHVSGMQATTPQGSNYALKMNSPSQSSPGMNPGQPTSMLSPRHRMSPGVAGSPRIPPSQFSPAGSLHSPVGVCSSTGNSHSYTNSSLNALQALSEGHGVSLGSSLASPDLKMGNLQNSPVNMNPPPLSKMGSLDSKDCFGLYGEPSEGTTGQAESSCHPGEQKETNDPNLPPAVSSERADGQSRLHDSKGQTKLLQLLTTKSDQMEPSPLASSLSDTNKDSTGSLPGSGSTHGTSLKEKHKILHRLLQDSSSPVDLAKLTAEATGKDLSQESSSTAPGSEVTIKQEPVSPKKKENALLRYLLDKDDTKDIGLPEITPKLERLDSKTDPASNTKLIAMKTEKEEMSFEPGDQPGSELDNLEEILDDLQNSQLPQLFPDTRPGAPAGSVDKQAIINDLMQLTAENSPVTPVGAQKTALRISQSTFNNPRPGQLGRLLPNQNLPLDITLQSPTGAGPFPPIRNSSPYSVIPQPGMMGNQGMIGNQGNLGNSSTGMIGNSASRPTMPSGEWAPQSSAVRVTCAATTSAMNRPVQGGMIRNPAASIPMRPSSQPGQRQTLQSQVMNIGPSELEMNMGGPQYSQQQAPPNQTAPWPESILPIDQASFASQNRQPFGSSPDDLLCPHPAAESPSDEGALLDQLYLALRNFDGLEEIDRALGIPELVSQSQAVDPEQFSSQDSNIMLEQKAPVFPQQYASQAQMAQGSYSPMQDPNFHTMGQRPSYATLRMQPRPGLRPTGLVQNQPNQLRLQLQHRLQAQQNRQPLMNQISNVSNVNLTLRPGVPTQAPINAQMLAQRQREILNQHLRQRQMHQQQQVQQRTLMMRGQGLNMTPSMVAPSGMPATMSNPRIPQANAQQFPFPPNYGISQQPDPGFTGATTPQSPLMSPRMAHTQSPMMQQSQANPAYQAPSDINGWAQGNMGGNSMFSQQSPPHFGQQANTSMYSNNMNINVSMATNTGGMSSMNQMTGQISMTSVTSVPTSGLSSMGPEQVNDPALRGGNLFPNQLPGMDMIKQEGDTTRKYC
VP16 Luc counter – Gal4-VP16 luciferase reporter inhibitors, counter-screen for COUP-TFII antagonist project, cell-based, luminescence, HEK293; shares compounds with COUP-TFII inh; AID 687007, 2013; 2,500 compounds, 25% hits; inhibition, % at 8.5 µM; in the data active = inhibition above about 13%
COUP-TFII conf – NR2F2 transcriptional activity inhibitors, confirmation, cell-based, luciferase reporter, HEK293, triplicate. HEK293 NGFI-A luciferase reporter, luminescence. 2,500 compounds, 45% hits. shares compounds with COUP-TFII inh. inhibition, % at 8.5 µM;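 active = mean inhibition over three repeats above a set limit taken from the earlier primary screen, cut at about 38% in these data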;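 note: 100% = cells given the luciferase reporter alone without the COUP-TF2 vector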
Numbers without * were called inactive; / = no result given. In the library only some 1.3% were active in any assay of this set; here they are far more common.

SMILES	SRC1 inh	Gli-Sufu block	NR5A2 inv ag	NCOA3 inh	COUP-TFII inh	NCOA2 inhibitor	VP16 Luc counter	COUP-TFII conf
COc1cc2c(c(OC)c1)C(=O)O[C@H](C)C[C@@H]1O[C@H]1CCCCC(=O)C2	/	/	/	/	-9	-9	/	/
NCCN1C(=O)S/C(=C\c2ccc3c(c2)OCO3)C1=O	13	19	23	31	76*	69*	27*	34
Cc1c(/C(O)=C2/C(=O)C(=O)N(CCN3CCOCC3)C2c2ccccn2)cnn1-c1ccccc1 (stereo not drawn)	84*	27	83*	85*	100*	80*	31*	39*
O=C(Nc1nc(-c2ccccc2)cs1)C1CCCN(S(=O)(=O)c2cccc([N+](=O)[O-])c2)C1 (stereo not drawn)	7	2	-7	2	17	5	/	/
Cc1cc(/C=C2\SC(=S)N(C)C2=O)c(C)n1-c1ccccc1O	-14	2	-2	-7	43*	13	-107	13
Cc1ccc(S(=O)(=O)C(NC(=O)c2ccccc2)=C(Cl)Cl)cc1	-1	2	3	-1	17	52	/	/
O=C(c1ccc(Cl)c(Cl)c1)N1CCN(c2ccnc3cc(Cl)ccc23)CC1	/	/	/	/	54*	/	10	22
O=C(c1ccco1)N1CCCC(c2nc(-c3ccc(S(=O)(=O)NCc4ccccc4)cc3)no2)C1 (stereo not drawn)	-7	17	16	8	51*	21	-4	21
COc1ccc(-c2csc(NC(=O)c3ccccc3NS(=O)(=O)c3ccc(F)c(F)c3)n2)cc1	64*	75*	87*	79*	61*	0	3	61*
c1ccc(C[n+]2cccc3c4ccccc4ccc32)cc1	19	-6	61	33	53*	19	3	45*
CN1C(=O)/C(=C\c2ccccc2F)Sc2ccc(C(=O)NC3CCN(Cc4ccccc4)CC3)cc21	10	27	29	19	41*	20	-2	20
COC(=O)C1=C(C)N(Cc2ccccc2C(F)(F)F)C(=NCc2ccc3c(c2)OCO3)NC1c1ccccc1C(F)(F)F (stereo not drawn)	/	/	/	/	-12	20	/	/
CN1CCN(NC(=O)c2ccc(F)cc2)CC1	-16	24	12	-11	3	-19	/	/
CC(=O)c1ccc2c(c1)N(Cc1ccccc1Cl)C(=O)C(C)S2 (stereo not drawn)	7	/	39	-19	84*	27	4	9
C=C1C(=O)O[C@H]2C[C@H]1[C@@H](OC(C)=O)C/C(C)=C/CC/C(C)=C\CC[C@]2(C)O	33	-5	41	72*	40*	44	32*	38*
COc1ccc(-c2sc3ccc(N4CCOCC4)cc3c2C#CC(C)(C)O)cc1	2	-12	-14	14	-5	-3	/	/
C[C@H]1CN(C(=O)OC(C)(C)C)CCN1c1ccc(N2CC[C@H](O)C2)c(C#N)c1	/	/	/	/	-9	-41	/	/
COCCN1CCN(C(=O)c2ccc3nc(Cc4ccc(OC)c(OC)c4)oc3c2)CC1	24	48	37	20	49*	12	0	48*
CC(C)(C)c1ccc(-c2nnc(SCc3cccc4ccccc34)n2Cc2ccco2)cc1	/	/	/	/	12	20	/	/
CN(C)Cc1c(C(=O)N/N=C/c2ccccc2OCc2c(F)cccc2Cl)nnn1-c1nonc1N	4	-3	11	6	-44	-7	/	/
CC(C)CNc1ncnc2c1ncn2[C@H]1CN(Cc2ccc(-c3ccccc3)cc2)C[C@@H](CO)O1	18	/	12	7	61*	-3	6	43*
O=C(CN1C(=O)c2ccccc2S1(=O)=O)c1ccccc1Cl	14	/	12	20	63*	57*	11	34
Cc1ccc2nc(NC(=O)C3CCN(S(=O)(=O)c4cccnc4)CC3)sc2c1	4	-7	6	-1	26	15	/	/
Cc1[nH]c2ccccc2c1CC(=O)Nc1ccc(Nc2cccnc2)c(-c2ccc(Cl)c(Cl)c2)c1	/	/	/	/	-19	13	/	/
Cc1ccc(C(=O)N2CCN(c3ccccc3)CC2)cc1S(=O)(=O)N1CCCC1	-3	-4	10	-1	18	13	/	/
SMILES	SRC1 inh	Gli-Sufu block	NR5A2 inv ag	NCOA3 inh	COUP-TFII inh	NCOA2 inhibitor	VP16 Luc counter	COUP-TFII conf
O=C(CN1CCC(c2nc3ccccc3s2)CC1)NCc1cccs1	12	-3	28	17	53*	6	-5	31
CCCCCCCC[n+]1cccc2c3ccccc3ccc21	38	90*	88*	81*	80*	15	14*	77*
O=C(Nc1ccc(S(=O)(=O)NCc2cccnc2)cc1)c1ccccc1Cl	15	25	25	22	40*	16	6	28
Cc1ccc(Cl)cc1N1CCN(C(=O)COc2ccc(S(=O)(=O)NC(C)C)cc2)CC1	18	8	-12	1	38*	-4	1	39*
COC(=O)[C@H](Cc1ccccc1)NC(=O)[C@H]1C[C@@]2(N3CCCC3)c3ccccc3N(C(=O)OC(C)(C)C)[C@H]2N1C(=O)OC(C)(C)C	/	/	/	/	-5	21	/	/
O=C(c1cnn2c(C(F)(F)F)cc(-c3ccccc3)nc12)N1CCCCC1c1cccnc1 (stereo not drawn)	2	10	1	22	-3	9	/	/
CC1(C(=O)Nc2ccccc2)CCN1C(=O)Cc1ccc(-c2ccccc2)cc1 (stereo not drawn)	3	/	26	2	29	21	/	/
Cc1cc(Cl)ccc1OCC(=O)NCc1ccncc1	-31	-4	-16	-17	-7	-32	/	/
CC(C)(C)[C@@H]1C=C(C(=O)O)O[C@H](OCCCCO)C1	13	-2	3	2	-17	-15	/	/
CCn1cc(CNC(=O)c2cc(COc3ccc(F)cc3Cl)on2)cn1	-2	3	-4	-11	17	2	/	/
Cc1oc(-c2ccccc2)cc1C(=O)Nc1ccc(N(C)C)cc1	-16	-4	-24	-54	-5	-11	/	/
Cc1nc2c(-c3ccccc3)cnn2c(N)c1-c1ccccc1	72*	56*	60	67*	69*	53*	9	72*
